# Measured values published in PubChem BioAssay (NCI).
# The panel holds about 83,000 compounds, 20% with a hit somewhere; the sample as a whole holds those more often.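 For each line, cells grew in 96-well plates with the test compound present at a single concentration for 48 hours.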 A number with no mark means an inactive call. The source made the active and inactive calls.
# Test system: M14 melanoma
# Assay: NCI-60 one-dose screen, 48 h (100 = growth as untreated, 0 = no growth, -100 = all killed)
# Details: 10 µM unless noted
# Experimental: Growth inhibition of the M14 human tumor cell line is measured as a screen for anti-cancer activity. Cells are grown in 96 well plates and exposed to the test compound for 48 hours. Compounds are tested at a single concentration, which is 10^-5 M for most compounds. The reported endpoint is percent growth (GI% or GIPRCNT), where numbers from 0 - 100% represent growth inhibition, and numbers from -100% - 0 represent cell death. For example, a value of 40 represents 60% growth inhibition. A value of 0 means no net growth occurred over the course of the experiment. A value of -40 indicates 40% of cells at the beginning of the experiment died by the end of the experiment. A value of -100 means all cells are dead at the end of the experiment.
# NCI-60 Human Tumor Cell Lines Screen was performed using the standard one-dose NCI protocol, which is described in more detail at https://dtp.cancer.gov/discovery_development/nci-60/default.htm.
# Compounds with GIPRCNT values below 10 were considered active. Activity score was based on GIPRCNT using the following formula: […]
# Score is 0 for GIPRCNT values of 100 or above, 50 for GIPRCNT values of 0, and 100 for GIPRCNT values of -100.
row,Structure (SMILES),growth
1,CCCCC(C#N)C(N)=O (stereo not given),104%
2,COc1ccc(C(=O)/C=C/c2c(Cl)nc3c(c(C)nn3-c3ccccc3)c2-c2ccc(Br)cc2)cc1,100%
3,COc1cc(/C=C/C(=O)Nc2cccnc2Nc2cc(OC)c(OC)c(OC)c2)cc(OC)c1OC,100%
4,CC(=O)Oc1c(C)c(OC(C)=O)c2c(c1C(C)=O)OC1CC(=O)C(C(C)=O)=C(O)C21C (stereo not given),96%
5,C=C(C[C@](O)(C(=O)/C=C/c1ccc(Cl)cc1)C(=O)OC)c1ccccc1,84.1%
6,CC[C@]1(O)CC2CN(CCc3c([nH]c4ccccc34)[C@@](C(=O)OC)(c3cc4c(cc3OC)N(C)[C@H]3[C@@](O)(C(=O)OC)[C@H](OC(C)=O)[C@]5(CC)C=CCN6CC[C@]43[C@@H]65)C2)C1 (stereo not given in full),-15.6% (active)
7,CCOC(=O)/C=C(/C)Sc1cc(O)c2ccccc2c1O,-94.6% (active)
8,Cc1c(C(N)=O)sc2ncn(CC(=O)Nc3ccc(Cl)cc3)c(=O)c12,103%
9,Clc1cc(Cl)c(OCC#CI)cc1Cl,37.7%
10,CCCc1nn(C)c2c(=O)[nH]c(-c3cc(S(=O)(=O)N4CCN(C)CC4)ccc3OCC)nc12,102%
11,Cc1ccc(NC(=O)Nc2ccc(-c3cccnc3)cc2N2CCC(CO)CC2)cc1,27.1%
12,O=C(Nc1cccc(C(F)(F)F)c1)Nc1ccc(OCc2nnc(-c3ccc(Cl)cc3)o2)c(F)c1,73.5%
13,COc1cc(/C=C/C(=O)c2c(-c3ccc(Cl)cc3)nc3sc(C)nn23)cc(OC)c1OC,75.8%
14,S=C(Nc1ccc(C2=NCCN2)cc1)Nc1ccc(C2=NCCN2)cc1,94.5%
15,c1ccc2c(c1)[nH]c1c2cc[n+]2cc3c(cc12)CCCC3,19.7%
16,O=C(N1CCC(CN=c2cc3n(-c4ccc(Cl)cc4)c4ccccc4nc-3cc2Nc2ccc(Cl)cc2)CC1)N1CC1,-73.8% (active)
17,Cc1cc(C(=O)O)c(C)cc1C(=O)O,101%
18,COc1ccc(-c2c(N)noc2-c2cc(OC)c3c(c2)OCCO3)cc1,-16.2% (active)
19,CC(NC(=O)C(C)Oc1ccc(Cl)cc1Cl)C(=O)O (stereo not given),92.2%
20,O=C(O)c1ccccc1C(=O)OC1CCCC2CCCC21 (stereo not given),115%

row,Structure (SMILES),growth
1,O=C1CC(C(F)(F)F)=NN1C(=O)c1nn(-c2ccc(Cl)cc2)cc1O,88.4%
2,CC12CCCCC1C(C(N)=O)C(=O)O2 (stereo not given),104%
3,CO[C@H]1/C=C/O[C@@]2(C)Oc3c(C)c(O)c4c(O)c(c(/C=N/N5C(C)CN(Cc6ccccc6)CC5C)c(O)c4c3C2=O)NC(=O)/C(C)=C\C=C\[C@H](C)[C@H](O)[C@@H](C)[C@@H](O)[C@@H](C)[C@H](OC(C)=O)[C@@H]1C (stereo not given in full),89.9%
4,C=Cc1nn2c(CCC(=O)c3nc4ccccc4[nH]3)nnc2s1,92.9%
5,O=C(Nc1ccccc1Cl)c1cnc2ccc(C3CCNCC3)cn12,72.7%
6,COc1ccc(C2CC(c3ccc(OC)c(OC)c3)=NN2C(=O)c2cc(OC)c(OC)c(OC)c2)cc1 (stereo not given),-11.8% (active)
7,Oc1[nH]c2ccccc2c1/C=c1/ccc2c(c1)N=C(c1cc(F)cc(F)c1)N=2,58.2%
8,CC(C)(C)c1ccc(C(O)CCCN2CCC(C(O)(c3ccccc3)c3ccccc3)CC2)cc1 (stereo not given),-91.3% (active)
9,CN=C(NC)N/N=C(C)\C=N\NC(=NC)NC,101%
10,CCN(CC)CCOc1ccc(C2=C(c3ccccc3)CCc3cc(OC)ccc32)cc1,-63.6% (active)
11,CCOC(=O)C(Cc1ccccc1)(C(=O)OCC)C(Br)C(=O)c1ccccc1 (stereo not given),84.1%
12,Cc1nn(-c2ccc(Cl)cc2)c2nc3c(nc12)C(=O)c1ccccc1-3,70.5%
13,Cn1cc(-c2csc(-c3c[nH]c4ncccc34)n2)c2cc(F)cnc21,58.7%
14,Cn1cnc([N+](=O)[O-])c1S(=O)(=O)Oc1ccc(Cl)cc1,61%
15,COc1cc(C2C=C(c3ccc(C)cc3)Nc3nc(SC)[nH]c(=O)c32)ccc1Oc1ccnc2cc(Cl)ccc12 (stereo not given),85.1%
16,C[C@]12C[C@H](O)[C@H]3[C@@H](CCC4=CC(=O)CC[C@@]43C)[C@@H]1CC[C@@H]2C(=O)CO,107%
17,Cc1nc(N)[nH]c(=O)c1C,105%
18,O=C(Nc1ccc(C2=NCCCN2)cc1)Nc1ccc(C2=NCCCN2)cc1,92.7%
19,Clc1ncn[nH]1,105%
20,ClC1=C(Cl)C(Cl)=C(Cl)C1=C/C=C/c1ccccc1,-55.6% (active)
